Reference: PubChem BioAssay
Active and inactive are the calls of the source. Unless noted, no stated cut-off is given here; in the data, active means inhibition above about 42%; inactive means the rest.

test system: not listed separately; test: StAR promoter reporter inhibitors, counter-screen for LRH-1 inverse agonist project, cell-based, luminescence, high throughput (AID 651611; in the data active means inhibition above about 28%); settings: StAR promoter luciferase reporter counterscreen, at 3.6 µM, stronger effect = higher value

Structure (SMILES) | inhibition
O=C(Nc1nccs1)c1ccc(S(=O)(=O)NCC2CCCCC2)cc1 | 6.64% (inactive)
O=C(Nc1nc(-c2ccccn2)cs1)c1ccc([N+](=O)[O-])o1 | 32% (active)
Cc1ccc(NC(=O)CSc2nnc([C@@H]3CCCN3C(=O)OC(C)(C)C)o2)c(C)c1 | 13.8% (inactive)
C=CCNC(=S)N/N=C(\C)c1ccccn1 | 89.3% (active)
O=C(NCCN1CCOCC1)c1ccc2c(c1)N(Cc1ccccc1F)C(=O)CS2 | 11.1% (inactive)
COc1cccc(C=Nc2ccc3c(c2)OCCO3)c1O | -5.52% (inactive)
COc1cc(NC(=O)CN2C(=O)NC(c3ccccc3)(c3ccccc3)C2=O)c(C)cc1[N+](=O)[O-] | 24.1% (inactive)
c1cnn(-c2nc(N3CCOCC3)nc(N3CCOCC3)n2)c1 | 29.5% (active)
O=C(Nc1cccc([N+](=O)[O-])c1)c1ccc([N+](=O)[O-])o1 | 24% (inactive)
Cc1ccc(NC(=O)CSc2nsc(SCC(=O)Nc3ccc(C)cc3C)c2C#N)c(C)c1 | 13.3% (inactive)
Cc1ccc(NC(=O)CN2CCC(NC(=O)C3CCCCC3)CC2)c(Br)c1 | 11.8% (inactive)

molecular target: Nuclear receptor subfamily 5 group A member 2 (Homo sapiens) (UniProt O00482); test: LRH-1 (NR5A2) inverse agonists, retest, confirmation, cell-based, luminescence (AID 651613); settings: cell-based LRH-1 luciferase reporter, inverse agonism; at 3.6 µM; stronger effect = higher value;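 further: HEK293T cells co-transfected with LRH-1 and StAR promoter luciferase reporter; 0% = vehicle wells and 100% = parental cells lacking receptor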
Sequence (O00482 whole entry, looked up): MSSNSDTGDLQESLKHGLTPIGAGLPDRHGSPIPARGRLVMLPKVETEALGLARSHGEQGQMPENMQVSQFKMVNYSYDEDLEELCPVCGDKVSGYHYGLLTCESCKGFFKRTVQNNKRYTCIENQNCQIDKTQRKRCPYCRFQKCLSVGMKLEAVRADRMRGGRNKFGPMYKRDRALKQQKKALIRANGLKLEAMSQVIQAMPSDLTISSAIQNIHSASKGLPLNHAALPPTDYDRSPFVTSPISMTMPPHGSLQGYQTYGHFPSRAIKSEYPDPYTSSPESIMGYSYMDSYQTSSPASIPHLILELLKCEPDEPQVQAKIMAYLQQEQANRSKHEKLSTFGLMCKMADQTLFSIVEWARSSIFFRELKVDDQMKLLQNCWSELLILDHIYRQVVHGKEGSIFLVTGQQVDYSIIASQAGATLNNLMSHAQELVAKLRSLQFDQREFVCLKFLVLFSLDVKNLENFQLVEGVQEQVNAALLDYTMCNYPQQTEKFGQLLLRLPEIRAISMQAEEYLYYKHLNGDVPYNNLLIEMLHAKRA

Structure (SMILES) | inhibition
COc1ccc(NC(=S)NCCc2ccc(F)cc2)c(OC)c1 | 10.5% (inactive)
CC(=O)c1ccc(NC(=O)CN2C(=O)NC3(CCc4ccccc43)C2=O)cc1 (stereo unspecified) | 61.5% (active)
CN1CC(=O)N(CC(=O)Nc2ccc(N3CCOCC3)cc2)C1=O | 63.9% (active)
O=C(c1ccccc1)N1CCN(c2ccc([N+](=O)[O-])c(N3CCOCC3)c2)CC1 | 39.5% (inactive)
CC(O)(c1cccc(F)c1)c1nc(-c2ccc(S(C)(=O)=O)cc2)cs1 (stereo unspecified) | 48.7% (active)
O=C(c1ccc(Cl)cc1)N1CCCCC(Cl)C1=O (stereo unspecified) | 56.1% (active)
O=C(Nc1cccc(NC(=O)c2ccccc2Cl)c1)c1ccc([N+](=O)[O-])o1 | 58.8% (active)
O=C(Nc1ccc(Cl)cn1)c1ccc([N+](=O)[O-])o1 | 51.5% (active)
CC(=O)Nc1cc(-c2ccc(S(C)(=O)=O)cc2)cn2c(-c3ccc(F)c(Cl)c3)cnc12 | 61.1% (active)
COc1ccc(N2CCN(C(=O)CN3C(=O)NC4(CCCCCC4)C3=O)CC2)cc1 | 46.6% (active)
COc1ccccc1NC(=O)CN1CCN(CC(=O)Nc2ccc3c(c2)OCCO3)CC1 | 56.8% (active)
CCCN(CC(=O)Nc1ccc(C(N)=O)cc1)CC(=O)Nc1ccccc1C | 55.4% (active)
O=C(NCc1cccc(C(F)(F)F)c1)c1cc(-c2ccccc2)nn1CC1CC(c2cccnc2)=NO1 (stereo unspecified) | 36.4% (inactive)
O=C(COC(=O)c1ccc(S(=O)(=O)N2CCCC2)cc1)Nc1ccc(N2CCOCC2)cc1 | 48.5% (active)
O=C(CSc1nc2[nH]ncc2c(=O)n1-c1ccccc1)c1ccc2c(c1)OCCO2 | 38.2% (inactive)
CC(NC(=O)c1ccco1)C(c1cccs1)N1CCN(c2ccccc2)CC1 (stereo unspecified) | 34.9% (inactive)
CCCc1cc(=O)oc2c(C)c(OCC(=O)NCCN3CCOCC3)ccc12 | 43.8% (active)
CCc1ccc2oc(C(=O)NCc3ccncc3)c(C)c2c1 | 53.2% (active)
Cc1cc(OCC(=O)Nc2ccc(OCc3ccccc3)cc2)nc(C(C)C)n1 | 48% (active)
CC(=O)/C(=N/Nc1ccccc1[N+](=O)[O-])N1CCCc2ccccc21 | 49.2% (active)

Structure (SMILES) | inhibition
O=C(C[n+]1ccc(Cc2ccccc2)cc1)Nc1ccc([N+](=O)[O-])cc1Cl | 54.7% (active)
O=C(Nc1cccc2ccccc12)c1ccc([N+](=O)[O-])o1 | 68.5% (active)
CCCc1cc(=O)oc2c(C)c(OCC(=O)NC3CC(C)(C)NC(C)(C)C3)ccc12 | 53% (active)
Cc1cccc(NC(=O)c2ccc([N+](=O)[O-])o2)c1C | 64.2% (active)
Cc1ccc(/C=C2\SC(=S)N(c3c(C)n(C)n(-c4ccccc4)c3=O)C2=O)cc1 | 55.7% (active)
CC1CC(C)CN(c2cc(N(C)CCO)c([N+](=O)[O-])c3nonc23)C1 (stereo unspecified) | 64.2% (active)
CN(C)c1ccc(C=c2c3ccccc3n3c2cc(-c2ccc(Cl)cc2)[n+]3C)cc1 | 102% (active)
COc1ccc(/C=N/NC(=O)c2[nH]c3ccc(Br)cc3c2-c2ccccc2)cc1 | 42.6% (active)
CCCc1cc(NCCOCCO)n2c(nc3ccccc32)c1C#N | 45.1% (active)
O=C(Nc1nccs1)c1ccc(S(=O)(=O)NCC2CCCCC2)cc1 | 41.7% (active)
O=C(Nc1nc(-c2ccccn2)cs1)c1ccc([N+](=O)[O-])o1 | 69.5% (active)
Cc1ccc(NC(=O)CSc2nnc([C@@H]3CCCN3C(=O)OC(C)(C)C)o2)c(C)c1 | 58% (active)
C=CCNC(=S)N/N=C(\C)c1ccccn1 | 95.5% (active)
O=C(NCCN1CCOCC1)c1ccc2c(c1)N(Cc1ccccc1F)C(=O)CS2 | 42.4% (active)
COc1cccc(C=Nc2ccc3c(c2)OCCO3)c1O | -12% (inactive)
COc1cc(NC(=O)CN2C(=O)NC(c3ccccc3)(c3ccccc3)C2=O)c(C)cc1[N+](=O)[O-] | 46% (active)
c1cnn(-c2nc(N3CCOCC3)nc(N3CCOCC3)n2)c1 | 63.6% (active)
O=C(Nc1cccc([N+](=O)[O-])c1)c1ccc([N+](=O)[O-])o1 | 64.7% (active)
Cc1ccc(NC(=O)CSc2nsc(SCC(=O)Nc3ccc(C)cc3C)c2C#N)c(C)c1 | 46.1% (active)
Cc1ccc(NC(=O)CN2CCC(NC(=O)C3CCCCC3)CC2)c(Br)c1 | 34% (inactive)
